CtBP-E1A blk: blocks the CtBP interaction with E1A; AlphaScreen GST-E1A/His-CtBP binding, 1536-well; hits give low values; hit rate 0.49% among 340,000; activity change, % (no concentration beside the values); AID 651724; in the data active means activity change below about -65%; inconclusive means mostly about -30% to -63%
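Homogeneous bead-based format: GST-tagged E1A captured on glutathione donor beads, His-tagged CtBP on nickel acceptor beads; compounds precede bead addition by 2 h at 37 °C.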
TDP1 inh: blocks human tyrosyl-DNA phosphodiesterase 1; Q9NUW8; recombinant TDP1, AlphaScreen DNA substrate cleavage; Potency, µM (series often up to 130 µM), actives largely listed as inhibitors; hit rate 0.28% among 350,000; further: nearly all actives have a fitted effect of over 40% in size
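Steps: enzyme plus compound, 15 min RT; add biotin/phosphotyrosine-FITC oligonucleotide (15 nM final), react 5 min; add donor/acceptor beads (10 ug/ml final), 10 min; read AlphaScreen. Tdp1 at 1 nM final.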
Six1-Eya2 blk: Six1/Eya2 interaction inhibition. AID 651725. Q15475+O00167. AlphaScreen GST-Six1/His-Eya2 binding, biochemical; hits give low values. hit rate 0.56% among 360,000. activity change, % (no concentration beside the values); in the data active means activity change below about -65%; inconclusive means mostly about -30% to -63%
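GST-Six1 + His-Eya2 (5X stock: 250/500 nM); Tris pH 8.0, 300 mM NaCl, 0.05% BSA, 0.02% Tween 20; GSH donor/Ni acceptor beads; 1 h 37 °C dark; AlphaScreen readout.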
JMJD2A Tudor: JMJD2A Tudor domain (human) inhibition; O75164; AlphaScreen JMJD2A-Tudor / H3K4me3 peptide binding; Potency, µM (titrated, usually from 114 µM), most hits filed as inhibitors; hit rate 4.4% among 390,000; further: nearly all actives have a fitted effect of over 50% in size
HP1b chromo inh: HP1-beta chromodomain-methylated histone interaction inhibition | P83916 | AlphaScreen HP1-beta / biotin-H3K9me3 peptide binding | Potency, µM (doses to about 114 µM), most hits filed as inhibitors | hit rate 0.56% among 390,000; further: nearly all actives have a fitted effect of over 70% in size
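AlphaScreen: HP1-beta (50 nM) preformed 30 min with biotin-H3(1-18)K9me3 peptide (50 nM) in PBS pH 7.4, 0.01% Tween-20. Compound added for 30 min at RT, then streptavidin donor/nickel chelate acceptor beads (10 ug/mL) for 30 min.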
BAZ2B inh: inhibitors of human BAZ2B bromodomain | Q9UIF8 | AlphaScreen BAZ2B-H3K14Ac peptide displacement | Potency, µM (series often up to 114 µM), actives largely listed as inhibitors | hit rate 4.4% among 360,000; further: nearly all actives have a fitted effect of over 60% in size
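Compounds, titrated to a top concentration of 110 uM, were incubated 30 min at room temperature with preformed BAZ2B/acetyl-K14 H3 peptide complex (50 nM each). Proximity signal was measured by AlphaScreen after 20 min with beads.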
Of the large screens only hits and unclear results are named; the others gave an inactive call. An excerpt weighted towards active compounds, which were near 5.3% of everything screened. Unless noted, the call rests on the fitted dose curve; in most records, active means well fitted inhibition curve with a large enough effect; inconclusive means small, poorly fitted or top-dose-only effect; inactive means no such curve, though single readings can be large or run the other way.

Cc1ccccc1-n1ncc2c([N+](=O)[O-])cc([N+](=O)[O-])cc21	CtBP-E1A blk inconclusive, Six1-Eya2 blk inconclusive, JMJD2A Tudor 56.2µM, HP1b chromo inh 39.8µM, BAZ2B inh 31.6µM
COc1ccccc1CNC(=O)C(=O)NCC(c1ccco1)S(=O)(=O)c1cccs1 (stereo not drawn)	none (no result: CtBP-E1A blk, Six1-Eya2 blk)
CSc1ccc(CNc2cccc3ccccc23)cc1	none
CC(=O)NC(c1ccc(Cl)cc1Cl)c1ccc2cccnc2c1O (stereo not drawn)	CtBP-E1A blk -88, Six1-Eya2 blk -90, JMJD2A Tudor 28µM, BAZ2B inh 28µM (no result: TDP1 inh)
C/C(=N\Nc1ccc([N+](=O)[O-])cc1)c1ccc(N)cc1	JMJD2A Tudor inconclusive
O=C(Nc1cc2c3c(c1)C1CCCC1CN3CC1CCCC21)c1ccccc1 (stereo not drawn)	JMJD2A Tudor inconclusive, HP1b chromo inh inconclusive, BAZ2B inh 28.2µM
CC[n+]1c(/C=C/C=C/N(C(C)=O)c2ccccc2)sc2cc(OC)ccc21	Six1-Eya2 blk inconclusive, JMJD2A Tudor 56µM, HP1b chromo inh inconclusive, BAZ2B inh 45µM
Oc1cccc(C=NNc2ccccn2)c1	none (no result: TDP1 inh, BAZ2B inh)
CCN(C(=O)COC(=O)/C=C/c1ccco1)C1CCCCC1	TDP1 inh 20µM, JMJD2A Tudor inconclusive, HP1b chromo inh inconclusive (no result: BAZ2B inh)
Cc1cc(NCCCn2ccnc2)n2c(nc3ccccc32)c1C#N	none
C/C(=N\NC(=O)c1cccs1)c1cccnc1	JMJD2A Tudor 17.8µM (no result: BAZ2B inh)
CN1C(=O)/C(=C\C(=O)c2cccs2)c2ccccc21	JMJD2A Tudor 50.1µM, HP1b chromo inh 44.7µM, BAZ2B inh 20µM
O=C(N/C=C/c1ccco1)NCc1ccccc1	CtBP-E1A blk inconclusive, JMJD2A Tudor 79µM, BAZ2B inh 45µM (no result: TDP1 inh)
Cc1ccc(Nc2nc3ccccc3s2)c(C)c1	none
Cc1cc(Cl)c2ccc3ccccc3c2n1	none
Cc1ccc(-n2nc(C(=O)Nc3ccc(Cl)cn3)c3c4ccccc4n(C)c3c2=O)cc1	none (no result: CtBP-E1A blk, Six1-Eya2 blk, BAZ2B inh)
CC(C)C(NS(=O)(=O)c1ccc2c(c1)oc(=O)n2C)C(=O)NCc1ccccc1 (stereo not drawn)	none (no result: CtBP-E1A blk, Six1-Eya2 blk)
COc1cccc(N2CCN(C(=O)C3CCCN(S(=O)(=O)c4ccc(Br)s4)C3)CC2)c1 (stereo not drawn)	JMJD2A Tudor inconclusive, BAZ2B inh inconclusive (no result: CtBP-E1A blk, Six1-Eya2 blk)
COc1ccccc1/C=C/CN1CCOCC1	JMJD2A Tudor 3.16µM, BAZ2B inh inconclusive
COc1ccccc1NC(=O)CN1C(=O)COc2ccc(S(=O)(=O)N3CCC(C)CC3)cc21	none
Cc1ccc2c(Cl)cc(Cl)c(O)c2n1	CtBP-E1A blk -65.5, Six1-Eya2 blk inconclusive (no result: BAZ2B inh)
Cc1ccc(NC(=O)COc2coc(CN3CCc4ccccc43)cc2=O)c(C)c1	JMJD2A Tudor inconclusive, BAZ2B inh 50µM
C/C(=N\NC(=O)Cc1ccccc1)c1cccnc1	none
CCOC(=O)c1sc(Nc2ccc(Br)cc2)nc1C	JMJD2A Tudor 56.2µM
COc1ccc(/C=c2\sc3nc(-c4ccccc4OC)nn3c2=O)c(OC)c1	JMJD2A Tudor 89.1µM
CCc1ccc(NC(=O)c2cc(-c3ccc(OC)cc3)on2)cc1	BAZ2B inh 56µM
COc1ccc(CNC(=O)C2CCCN2)cc1OC (stereo not drawn)	JMJD2A Tudor 3.16µM, HP1b chromo inh 79.4µM, BAZ2B inh 44.7µM

Screens (PubChem)
